From PubChem BioAssay
A selection: hits, their analogues and other compounds. The true share with any hit is near 21%.
Pf growth 48h: Primary qHTS for delayed death inhibitors of the malarial parasite plastid, 48 hour incubation; P. falciparum luciferase growth in erythrocytes, 48 h; Potency, µM (doses to about 28.7 µM), for the others: top-dose activity change, negative = inhibition, most hits filed as inhibitors; 310,000 tested, 5.9% active; AID 504832, 2011; also: potency is read from the fitted curve at half-maximal effect; % is scaled to controls: 0 for no effect and ±100 for the full control effect
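Luciferase-expressing parasites in RBCs, 2% Hct / 0.1% parasitemia final; RPMI 1640 + 0.5% Albumax; 37 C, 5% CO2, one generation; luminescence read-out, lower signal = inhibition.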
Sm TGR inh: qHTS Assay for the Inhibitors of Schistosoma Mansoni Peroxiredoxins | Schistosoma mansoni thioredoxin glutathione reductase (TGR), Q962Y6 | 360,000 tested, 3% active | purified TGR, DTNB reduction, TNB absorbance 405 nm | Potency, µM (top dose mostly 114 µM), inactives show at the highest dose activity change, negative = inhibition, hits mostly inhibitors | AID 485364, 2010; also: potency is read from the fitted curve at half-maximal effect; % is scaled to controls: 0 for no effect and ±100 for the full control effect; nearly all actives have a fitted effect of over 60% in size
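First, TGR (20 nM dispensed) and NADPH were mixed with compound. Second, a 15 min room-temperature incubation followed. Third, further NADPH and then DTNB were added to start the reaction. Finally, TNB absorbance was monitored kinetically.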
CHX counter-1: Cycloheximide Counterscreen for Small Molecule Inhibitors of Shiga Toxin | 300,000 tested, 12% active | AID 2314, 2010 | cell reporter, cycloheximide protein synthesis inhibition counterscreen | max response, %; in the data active = max response mostly above about 13%, no sharp cut-off; inactive = mostly below about 14%; also: read at 38.3 µM for the half of the compounds with a filed dose; 0% is about no effect
NS1 function inh: qHTS Assay for Inhibitors of Influenza NS1 Protein Function; Potency, µM (series often up to 46.1 µM), for the others: at the highest dose activity, positive = more growth; 270,000 tested, 0.4% active; calls by dose curve; also: potency is read from the fitted curve at half-maximal effect; actives are rising curves; nearly all actives have a fitted effect of over 50% in size
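S. cerevisiae expressing influenza A NS1, grown in glucose, washed, then diluted 1:100 into pH 6.0 -URA galactose medium with 23 nl compound. Growth recovery read as OD600; NS1-free strain serves as control.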
Shiga inhibitor: A qHTS for Small Molecule Inhibitors of Shiga Toxin. Vero cells, Shiga toxin protein synthesis inhibition reporter. 290,000 tested, 9.2% active. inhibition, % at 38.7 µM; in the data active = inhibition mostly above about 28%, no sharp cut-off; inactive = mostly below about 43%; also: 0% is about no effect
Pf growth 96h: Primary qHTS for delayed death inhibitors of the malarial parasite plastid, 96 hour incubation | P. falciparum luciferase reporter growth, 96 h | Potency, µM (top dose mostly 28.7 µM), for the others: top-dose activity change, negative = inhibition, most hits filed as inhibitors | 320,000 tested, 6.9% active; also: potency is read from the fitted curve at half-maximal effect; % is scaled to controls: 0 for no effect and ±100 for the full control effect
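P. falciparum expressing integrated firefly luciferase grown in erythrocytes (2% hematocrit, 0.05% parasitemia final) with compounds for 96 hours at 37 C, 5% CO2. Growth inhibition read as loss of luminescence after adding luciferase detection reagent.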
CHX counter-2: Cycloheximide Counterscreen for Small Molecule Inhibitors of Shiga Toxin (Confirmatory); shares compounds with Shiga inhibitor; Cycloheximide counterscreen, protein synthesis reporter, Shiga toxin assay; 510 tested, 3% active; Potency, µM (series often up to 38.3 µM), inactives show top-dose activity (activation), most hits filed as activators; calls by dose curve; also: potency is read from the fitted curve at half-maximal effect; 0% is about no effect
Active calls of the source: *; i = inactive; u = inconclusive; x = no result shown. Unless noted, calls follow the shape of the dose curve; as a rule, active = well fitted curve in the direction sought with a large enough effect; inconclusive = small, poorly fitted or top-dose-only effect, or another doubt; inactive = no such curve, though single readings can be large; an effect the other way counts as inactive or inconclusive.

SMILES	Pf growth 48h	Sm TGR inh	CHX counter-1	NS1 function inh	Shiga inhibitor	Pf growth 96h	CHX counter-2
COc1ccc(-c2cnc[nH]2)cc1	i	3%	13	x	78*	69%	1%
CC(C)Cc1nnc(NC(=O)c2ccc3c(c2)NC(=O)C(C)S3)s1 (centres undefined)	5%	0%	x	x	x	0%	x
O=C(Nc1nnc(Cc2ccccc2)s1)c1cccnc1	40%	0%	-2	-3%	59*	161%	-1%
O=C(CSc1ccc(F)cc1)Nc1ccc(N2CCOCC2)c(Cl)c1	13%	-2%	20	-16%	26	142%	x
O=C(C1CC1)N1CCC(c2nc(-c3ccc(S(=O)(=O)N4CCCC4)cc3)no2)CC1	x	-28%	-3	-2%	-18	u	x
O=C(Nc1ncccc1O)c1cc2ccccc2o1	u	-24%	x	x	x	-100%	x
O=C(NNC(=O)c1nc(Cl)ccc1Cl)c1ccc(F)cc1	5%	5%	-2	2%	24*	2%	0%
CCOC(=O)c1cnc2c(-c3cccc(Br)c3)cnn2c1C	50%	1%	6	-7%	active	0%	2.8µM*
COc1ccc(C(=O)Nc2cccc(C(=O)N3CCN(C)CC3)c2)cc1	136%	-2%	15	1%	37*	0.13µM*	1%
O=C(NCCc1nc(-c2ccc(F)cc2)no1)c1ccc(F)cc1	u	-4%	x	x	x	-8%	x
Cc1nc(SCC(=O)N2CCN(C(=O)c3ccco3)CC2)c2c(C)c(C)sc2n1	u	-2%	-3	-17%	-8	u	x
COc1cc(C(N)=O)cc(Br)c1OCc1ccccc1	16%	1%	-2	-42%	2	-5%	x
COc1ccc(Cn2c(=S)[nH]c3cc(C(=O)N4CCN(c5ccccc5)CC4)ccc3c2=O)cc1	10%	-11%	-5	15%	-1	u	x
O=C(Cn1cnc2cc([N+](=O)[O-])ccc2c1=O)NCc1ccc(Cl)cc1	1%	x	6	5%	47*	13%	-1%
O=C(N/N=C/c1ccc(O)cc1O)C(=O)N/N=C/c1ccc(O)cc1O	u	11%	-2	10%	1	-1%	x
CCOc1cccc(CNC(=O)c2ccc(N3CCCC3)c(NC(=O)NCc3ccc(F)cc3)c2)c1	x	6%	x	x	x	x	x
CN1CCN(C(=O)CN(C)S(=O)(=O)c2ccc(F)cc2)CC1	7%	-1%	-3	7%	38*	10%	-1%
CCCCC(=O)O[C@H]1CC[C@H]2[C@@H]3CCc4cc(O)ccc4[C@H]3CC[C@]12C	u	-25%	-1	9%	24	u	x
O=C(O)c1ccc2c3c(cccc13)C(=O)N(c1ccccc1)C2=O	0%	7%	-3	1%	-19	u	x
CC(=O)Nc1cccc2ncccc12	17%	6%	-3	8%	41*	4.1µM*	-5%
O=C(CN1CCN(Cc2ccccc2Cl)C1=O)NCCc1ccc(Cl)cc1	x	-3%	x	x	x	x	x
Cn1c(=O)c2ncn(CC(=O)NCCOc3ccccc3)c2n(C)c1=O	-2%	6%	5	0%	27*	u	0%
CCN1CCN(Cc2nnc(-c3ccc(C)cc3)o2)CC1	33%	-10%	5	5%	43*	23%	-1%
COc1ccc(N2CCN(c3oc(COc4ccccc4Cl)nc3C#N)CC2)cc1	u	-6%	16	12%	35*	u	u
N#C/C=C1/NC(=O)c2ccccc2S1	3%	-5%	1	4%	71*	4%	1%
Cc1ccc(C(CC(=O)NCc2ccco2)c2ccc(OC(C)C)cc2)cc1 (centres undefined)	x	u	15	-40%	42*	x	5%
O=C(Nc1cccc(-c2csc(Nc3ccc(Cl)cc3)n2)c1)c1ccccc1	u	8%	2	15%	29*	u	u
